# From PubChem BioAssay (NCATS)
# Where “and” joins values, the source holds several entries; their conditions need not be identical. Equal entries are not always repeated. Inconclusive results are not listed. Entries that show only a call come without a potency. Calls of active or inactive are those of the source. Calls come from the whole dose curve; as a rule, active = well fitted curve in the direction sought with a large enough effect; inconclusive = small, poorly fitted or top-dose-only effect, or another doubt; inactive = no such curve, though single readings can be large; an effect the other way counts as inactive or inconclusive.
# Tests used:
# [1] = molecular target: N-terminal Xaa-Pro-Lys N-methyltransferase 1 (Homo sapiens) (UniProt Q9BV86); experiment: qHTS Assay for Inhibitors of N-terminal methyltransferase 1 (NTMT1): LOPAC validation of the NTMT1 SAHH-coupled ThioGlo3 Assay (AID 1347143);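 note: SAH from peptide methylation measured as thiol fluorescence via SAHH coupling and ThioGlo3; nearly all actives have a fitted effect of over 70% in size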; note: potency is the fitted concentration of half-maximal effect
# Sequence of N-terminal Xaa-Pro-Lys N-methyltransferase 1 (Homo sapiens) (Q9BV86 whole entry, looked up): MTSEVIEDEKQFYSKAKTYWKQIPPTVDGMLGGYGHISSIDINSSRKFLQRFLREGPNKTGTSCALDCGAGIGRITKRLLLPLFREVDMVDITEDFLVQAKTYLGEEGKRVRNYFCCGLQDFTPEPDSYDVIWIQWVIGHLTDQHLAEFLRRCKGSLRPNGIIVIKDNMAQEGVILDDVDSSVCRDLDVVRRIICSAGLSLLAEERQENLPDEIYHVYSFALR
# In short: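 In this qHTS pilot against the LOPAC set, 125nM NTMT1 met compounds tested at multiple concentrations, and fluorescence was normalized to background.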
# [2] = molecular target: Furin (Homo sapiens) (UniProt P09958); experiment: Furin counterscreen qHTS for Zika virus inhibitors (AID 1347149); note: nearly all actives have a fitted effect of over 70% in size; note: potency is the fitted concentration of half-maximal effect
# Sequence of Furin (Homo sapiens) (P09958 whole entry, looked up): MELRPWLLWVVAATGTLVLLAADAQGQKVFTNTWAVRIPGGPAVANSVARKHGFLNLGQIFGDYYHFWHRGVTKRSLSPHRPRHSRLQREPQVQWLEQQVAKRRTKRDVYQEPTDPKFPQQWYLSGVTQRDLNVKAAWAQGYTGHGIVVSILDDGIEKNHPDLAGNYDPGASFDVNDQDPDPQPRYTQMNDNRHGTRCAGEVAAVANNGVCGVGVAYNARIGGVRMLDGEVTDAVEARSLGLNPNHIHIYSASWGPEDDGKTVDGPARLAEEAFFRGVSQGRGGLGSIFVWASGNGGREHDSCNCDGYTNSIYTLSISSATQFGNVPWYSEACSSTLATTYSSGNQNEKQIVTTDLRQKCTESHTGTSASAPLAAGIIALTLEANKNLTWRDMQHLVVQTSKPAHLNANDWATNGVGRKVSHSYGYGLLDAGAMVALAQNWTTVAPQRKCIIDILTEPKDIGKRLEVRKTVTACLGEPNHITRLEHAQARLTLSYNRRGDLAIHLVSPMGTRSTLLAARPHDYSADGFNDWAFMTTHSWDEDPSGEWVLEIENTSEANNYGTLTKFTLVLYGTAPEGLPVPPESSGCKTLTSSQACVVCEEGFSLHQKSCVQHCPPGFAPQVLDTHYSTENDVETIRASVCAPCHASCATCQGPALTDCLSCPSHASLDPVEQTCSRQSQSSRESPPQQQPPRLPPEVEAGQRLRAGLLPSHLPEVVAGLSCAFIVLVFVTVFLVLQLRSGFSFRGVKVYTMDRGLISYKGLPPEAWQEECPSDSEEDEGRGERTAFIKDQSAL
# In short: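 Counterscreen measures cleavage of 2 microM BOC-RVRR-AMC, below its ~15 microM Km, by 5 nM full-length human furin at pH 7.0 after a 15-min compound preincubation. Inhibition derives from the 15-min fluorescence increase at 37C.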
# [3] = test system: Zika virus NS2B-NS3 protease (unlinked); experiment: Optimization of GU AMC qHTS for Zika virus inhibitors: Unlinked NS2B-NS3 protease assay (AID 1347151); note: nearly all actives have a fitted effect of over 80% in size; note: potency is the fitted concentration of half-maximal effect
# In short: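 Noncovalent NS2B hydrophilic domain–NS3 protease complex (25 nM final) in 10 mM Tris-HCl pH 8.0, 0.01% Tween 20; AMC substrate, room temperature 15 min (~20% conversion); fluorescence change normalized, 4-parameter Hill fit.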
# [4] = test system: Zika virus NS2B-NS3 protease (linked construct); experiment: Confirmatory screen NINDS AMC qHTS for Zika virus inhibitors (AID 1347152); note: nearly all actives have a fitted effect of over 70% in size; note: potency is the fitted concentration of half-maximal effect
# In short: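 Linked NS2B-NS3 protease, 1 nM, in 10 mM Tris-HCl pH 8.0, 0.01% Tween 20; compounds preincubated 15 min at room temperature. Nle-KRR-AMC 10 microM (Km 18.3 µM); 15-min fluorescence change (340/450 nm) fitted to 4-parameter Hill.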
# [5] = test system: Zika virus NS2B-NS3 protease (unlinked complex); experiment: Confirmatory screen GU AMC qHTS for Zika virus inhibitors (AID 1347153); note: nearly all actives have a fitted effect of over 70% in size;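 for potency: enzyme at 25 nM with substrate at 10 µM below its Km of 18.3 µM; potency is the fitted concentration of half-maximal effect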
# In short: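 Fluorescence change (ex 340/em 450 nm) over 15 min, ~20% substrate conversion, normalized to no-inhibitor and no-enzyme controls, then Hill-fitted. Unlinked protease at 25 nM; AMC peptide 10 µM.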
# [6] = test system: Zika virus NS2B-NS3 protease; experiment: Primary screen GU AMC qHTS for Zika virus inhibitors (AID 1347154); note: nearly all actives have a fitted effect of over 70% in size; note: potency is the fitted concentration of half-maximal effect
# In short: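 Unlinked Zika NS2B hydrophilic domain/NS3 protease domain noncovalent complex (25 nM final) in 10 mM Tris-HCl pH 8.0, 0.01% Tween 20, with AMC peptide substrate. Fluorescence (ex 340, em 450 nm) change over 15 min, room temperature; percent inhibition fitted to 4-parameter Hill equation.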
# [7] = qHTS of pediatric cancer cell lines to identify multiple opportunities for drug repurposing: Confirmatory screen for NB-EBc1 cells (AID 1347115);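 note: cells exposed to compound for 48 h before the viability read; nearly all actives have a fitted effect of over 45% in size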; note: potency is the fitted concentration of half-maximal effect
# In short: (§1)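 Cells (500-1,000/well) in growth media were settled 5 h at 37 degrees C, then given compounds for 48 h. Viability was read as CellTiter-Glo luminescence. Primary runs used MIPE at 11 points (0.78 nM-46 µM) and NPC at 8 points (0.59 nM-46 µM); follow-ups used 11 points.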
# [8] = qHTS of pediatric cancer cell lines to identify multiple opportunities for drug repurposing: Confirmatory screen for TC32 cells (AID 1347118);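 note: cells exposed to compound for 48 h before the read; nearly all actives have a fitted effect of over 65% in size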; note: potency is the fitted concentration of half-maximal effect
# In short: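 qHTS, TC32, 48 h drug treatment, CellTiter-Glo luminescence as a proxy for metabolically active cells; primary top concentration 46 µM (MIPE 11-pt, NPC 8-pt); confirmatory 11-pt.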
# [9] = qHTS of pediatric cancer cell lines to identify multiple opportunities for drug repurposing: Confirmatory screen for control Hh wild type fibroblast cells (AID 1347121); note: nearly all actives have a fitted effect of over 70% in size; note: potency is the fitted concentration of half-maximal effect
# In short: as §1
# [10] = qHTS of pediatric cancer cell lines to identify multiple opportunities for drug repurposing: Confirmatory screen for U-2 OS cells (AID 1347122); note: nearly all actives have a fitted effect of over 65% in size; note: potency is the fitted concentration of half-maximal effect
# In short: as §1
# [11] = qHTS of pediatric cancer cell lines to identify multiple opportunities for drug repurposing: Confirmatory screen for Rh41 cells (AID 1347123);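 note: 48 h compound exposure; nearly all actives have a fitted effect of over 60% in size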; note: potency is the fitted concentration of half-maximal effect
# In short: as §1
# [12] = qHTS of pediatric cancer cell lines to identify multiple opportunities for drug repurposing: Confirmatory screen for Rh18 cells (AID 1347125); note: nearly all actives have a fitted effect of over 55% in size; note: potency is the fitted concentration of half-maximal effect
# In short: as §1
# [13] = qHTS of pediatric cancer cell lines to identify multiple opportunities for drug repurposing: Confirmatory screen for Rh30 cells (AID 1347126); note: nearly all actives have a fitted effect of over 55% in size; note: potency is the fitted concentration of half-maximal effect
# In short: as §1
# [14] = qHTS of pediatric cancer cell lines to identify multiple opportunities for drug repurposing: Confirmatory screen for SJ-GBM2 cells (AID 1347116); note: nearly all actives have a fitted effect of over 60% in size; note: potency is the fitted concentration of half-maximal effect
# In short: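 Viability measured as metabolically active cells via CellTiter-Glo luminescence following 48 hours of compound exposure, 11-point dilutions in confirmatory testing. 500-1,000 cells/well plated 5 hours before dosing; controls were DMSO and 2.3 µM bortezomib.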
# [15] = qHTS of pediatric cancer cell lines to identify multiple opportunities for drug repurposing: Confirmatory screen for MG 63 (6-TG R) cells (AID 1347119); note: nearly all actives have a fitted effect of over 55% in size; note: potency is the fitted concentration of half-maximal effect
# In short: as §1
# [16] = qHTS of pediatric cancer cell lines to identify multiple opportunities for drug repurposing: Confirmatory screen for SK-N-SH cells (AID 1347129);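 note: cells exposed to compound for 48 h before viability read; nearly all actives have a fitted effect of over 60% in size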; note: potency is the fitted concentration of half-maximal effect
# In short: as §1
# [17] = ZIKV-mCherry secondary qHTS for Zika virus inhibitors (AID 1347158); note: top concentration of the series differs between compounds
# In short: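 Compounds were tested in Vero monkey kidney cells infected with recombinant mCherry-expressing Zika virus at MOI 1 for 48-72 h at 37 °C. Fixed cells were nuclear-stained and imaged, and infection rate was taken as the fraction of mCherry-positive cells.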
# [18] = qHTS of pediatric cancer cell lines to identify multiple opportunities for drug repurposing: Confirmatory screen for BT-37 cells (AID 1347117); note: nearly all actives have a fitted effect of over 55% in size; note: potency is the fitted concentration of half-maximal effect
# In short: as §1
# [19] = qHTS of pediatric cancer cell lines to identify multiple opportunities for drug repurposing: Confirmatory screen for OHS-50 cells (AID 1347128); note: potency is the fitted concentration of half-maximal effect
# In short: as §1
compound,measurement,setting,value
CC1COc2c(N3CCN(C)CC3)c(F)cc3c(=O)c(C(=O)O)cn1c23 (centres undefined),Potency,[1],56.2 µM (active)
same,Potency,[2],24.1 µM (active) and 27.1 µM (active)
same,Potency,[3],15 µM (active)
same,Potency,[4],24.1 µM (active) and 27.1 µM (active)
same,Potency,[5],27.1 µM (active)
same,Potency,[6],28.7 µM (active) and 24.1 µM (active)
CC12CC3CC(C)(C1)CC(N)(C3)C2,Potency,[1],inactive
same,Potency,[3],inactive
same,Potency,[6],inactive
COc1cc2nc(N3CCN(C(=O)c4ccco4)CC3)nc(N)c2cc1OC,Potency,[1],28.2 µM (active)
same,Potency,[2],14.9 µM (active)
same,Potency,[3],26.7 µM (active)
same,Potency,[4],10.5 µM (active)
Cc1ccccc1N1C(=O)c2cc(S(N)(=O)=O)c(Cl)cc2NC1C (centres undefined),Potency,[1],79.4 µM (active)
same,Potency,[2],27 µM (active)
O=C(c1ccc(OCCN2CCCCC2)cc1)c1c(-c2ccc(O)cc2)sc2cc(O)ccc12,Potency,[7],inactive
same,Potency,[8],16.5 µM (active)
same,Potency,[9],inactive
same,Potency,[10],inactive
same,Potency,[11],20.8 µM (active)
same,Potency,[12],inactive
same,Potency,[13],3.69 µM (active)
same,Potency,[3],inactive
same,Potency,[6],inactive
Clc1ccc2nsnc2c1NC1=NCCN1,Potency,[7],inactive
same,Potency,[14],inactive
same,Potency,[8],inactive
same,Potency,[15],inactive
same,Potency,[9],inactive
same,Potency,[10],inactive
same,Potency,[11],inactive
same,Potency,[12],inactive
same,Potency,[13],7.37 µM (active)
same,Potency,[16],inactive
same,Potency,[3],inactive
same,Potency,[6],inactive
O=c1c(O)c(-c2ccc(O)c(O)c2)oc2cc(O)cc(O)c12,Potency,[1],35.5 µM (active)
same,Potency,[2],inactive
same,Potency,[3],2.12 µM (active)
same,Potency,[6],inactive
same,outcome,[17],inactive
COc1cc2c(c(OC)c1OC)-c1ccc(OC)c(=O)cc1[C@@H](NC(C)=O)CC2,Potency,[18],56.2 nM (active)
same,Potency,[8],0.0355 µM (active)
same,Potency,[15],100 nM (active)
same,Potency,[9],inactive
same,Potency,[10],0.112 µM (active)
same,Potency,[12],inactive
same,Potency,[16],inactive
same,Potency,[3],inactive
same,Potency,[6],inactive
CC(C)Cc1ccc(C(C)C(=O)O)cc1 (centres undefined),Potency,[7],inactive
same,Potency,[14],1.31 µM (active)
same,Potency,[18],inactive
same,Potency,[8],3.69 µM (active)
same,Potency,[15],inactive
same,Potency,[9],inactive
same,Potency,[11],4.65 µM (active)
same,Potency,[12],inactive
same,Potency,[13],inactive
same,Potency,[19],inactive
same,Potency,[16],inactive
same,Potency,[1],inactive
same,Potency,[3],inactive
same,Potency,[6],inactive
OCCN(CCO)c1nc(N2CCCCC2)c2nc(N(CCO)CCO)nc(N3CCCCC3)c2n1,Potency,[1],79.4 µM (active)
same,Potency,[3],26.7 µM (active)
O=C(Nc1ccc([N+](=O)[O-])cc1Cl)c1cc(Cl)ccc1O,Potency,[7],1.44 µM (active)
same,Potency,[14],4.07 µM (active)
same,Potency,[18],1440 nM (active)
same,Potency,[8],2.04 µM (active)
same,Potency,[15],1620 nM (active)
same,Potency,[9],3.62 µM (active)
same,Potency,[10],4.56 µM (active)
same,Potency,[11],1.15 µM (active)
same,Potency,[12],3.62 µM (active)
same,Potency,[13],2.29 µM (active)
same,Potency,[19],1.62 µM (active)
same,Potency,[16],3.23 µM (active)
same,Potency,[2],inactive
same,Potency,[3],inactive
same,Potency,[6],inactive
Cc1cnc(C(=O)NCCc2ccc(S(=O)(=O)NC(=O)NC3CCCCC3)cc2)cn1,Potency,[1],inactive
same,Potency,[2],inactive
same,Potency,[3],inactive
same,Potency,[4],inactive
same,Potency,[5],inactive
CN1CCN(CCCN2c3ccccc3Sc3ccc(Cl)cc32)CC1,Potency,[7],inactive
same,Potency,[18],16500 nM (active)
same,Potency,[9],inactive
same,Potency,[10],5.85 µM (active)
same,Potency,[11],11.7 µM (active)
same,Potency,[13],18.5 µM (active)
same,Potency,[16],20.9 µM (active)
same,Potency,[1],44.7 µM (active)
same,Potency,[3],inactive
same,Potency,[6],inactive
COC(=O)Nc1nc2ccc(C(=O)c3cccs3)cc2[nH]1,Potency,[18],329 nM (active)
same,Potency,[8],0.131 µM (active)
same,Potency,[15],147 nM (active)
same,Potency,[9],inactive
same,Potency,[10],0.208 µM (active)
same,Potency,[12],inactive
same,Potency,[13],inactive
same,Potency,[19],0.208 µM (active)
same,Potency,[3],inactive
same,Potency,[6],inactive
O=C1c2c(O)ccc(O)c2C(=O)c2c(NCCNCCO)ccc(NCCNCCO)c21,Potency,[7],0.414 µM (active)
same,Potency,[14],2.08 µM (active)
same,Potency,[18],261 nM (active)
same,Potency,[8],0.131 µM (active)
same,Potency,[15],414 nM (active)
same,Potency,[9],14.7 µM (active)
same,Potency,[10],5.22 µM (active)
same,Potency,[11],0.465 µM (active)
same,Potency,[12],2.61 µM (active)
same,Potency,[13],4.14 µM (active)
same,Potency,[19],2.33 µM (active)
same,Potency,[16],0.526 µM (active)
same,Potency,[1],50.1 µM (active)
same,Potency,[3],inactive
same,Potency,[6],inactive
Clc1ccc(C(c2ccccc2Cl)C(Cl)Cl)cc1 (centres undefined),Potency,[7],inactive
same,Potency,[14],inactive
same,Potency,[8],inactive
same,Potency,[9],inactive
same,Potency,[10],inactive
same,Potency,[12],inactive
same,Potency,[13],inactive
same,Potency,[19],inactive
same,Potency,[16],inactive
same,Potency,[6],inactive
NC12CC3CC(CC(C3)C1)C2,Potency,[14],inactive
same,Potency,[18],inactive
same,Potency,[8],inactive
same,Potency,[9],inactive
same,Potency,[10],inactive
same,Potency,[11],inactive
same,Potency,[12],inactive
same,Potency,[13],inactive
same,Potency,[19],inactive
same,Potency,[16],inactive
same,Potency,[1],inactive
same,Potency,[3],inactive
same,Potency,[6],inactive
O=C1Cc2cc(CCN3CCN(c4nsc5ccccc45)CC3)c(Cl)cc2N1,Potency,[1],44.7 µM (active)
same,Potency,[2],24.1 µM (active)
same,Potency,[3],26.7 µM (active)
same,Potency,[4],34.1 µM (active)
same,Potency,[6],inactive
